The values below come from PubChem BioAssay.

Test [1] in a line: antimalarial activity against Dd2 strain (AID 2302;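 active = growth inhibition above 50% at the single 2 µM test dose, taken to imply half-maximal potency below 2 µM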;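 note: 0% = DMSO untreated growth and 100% = chloroquine plus artemisinin killed control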). The following applies: P. falciparum Dd2 in RBCs, LDH growth readout, 72 h; at 2 µM; hits give high values.
The nature of test [2]: HepG2 cytotoxicity, primary screen, cytotoxicity control for P. falciparum antimalarial project, cell-based, ATP luminescence (AID 2303;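 active = inhibition above 50%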;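 note: 0% = DMSO wells and 100% = digitonin-killed cells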). The following applies: HepG2 viability, 24-48 h, at 10 µM, hits give high values.
Test [3] has as its target L-lactate dehydrogenase (Plasmodium falciparum (isolate CDC / Honduras)) (UniProt Q27743). As to the kind of experiment: PfLDH activity inhibition – cell lysate, 3D7 strain, counter-screen for P. falciparum growth inhibition project (AID 2304).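 Note: 0% = vehicle and 100% = reference inhibitor.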 The following applies: P. falciparum 3D7 crude extract, LDH APAD/NBT absorbance; at 2 µM; hits give high values. In general terms: Counterscreens check selectivity or assay interference.

The nature of test [4]: inhibition of 3D7 malaria parasite growth – strain 3D7 (AID 2306).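 Note: 0% = DMSO wells and 100% = chloroquine plus artemisinin control wells.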 The following applies: P. falciparum 3D7 erythrocytic growth, LDH absorbance, 72 h; at 2 µM; hits give high values.
Test [5] addresses Calcium-dependent protein kinase 1 (Plasmodium falciparum (isolate 3D7)) (UniProt P62344). The experiment in a line: PfCDPK1 kinase inhibitors, biochemical, TCAMS library (AID 1159585; cut-off not given, nearly all actives have IC50 up to about 0.98 µM;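 note: inhibitors leave more ATP so luminescence rises with inhibition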). The following applies: recombinant PfCDPK1, Kinase-Glo ATP depletion luminescence.
Test [6] deals with Plasmodium falciparum protein kinase 6 (PK6, PF3D7_1337100) (UniProt Q8IDW1). As to the kind of experiment: PfPK6 kinase inhibitors, biochemical, TCAMS library (AID 1159586). The following applies: recombinant PfPK6, Kinase-Glo ATP depletion luminescence. Background: Kinase-Glo measures the ATP left after a reaction by luminescence.
The target in test [7] is Protein kinase 7 (PK7), Plasmodium falciparum 3D7 (PF3D7_0213400) (UniProt Q7YTF7). The experiment in a line: inhibition of Plasmodium PK7 catalytic activity – biochemical, TCAMS antimalarial set, Kinase-Glo luminescence (AID 1159587). The following applies: recombinant PfPK7, Kinase-Glo ATP depletion luminescence.
The target in test [8] is Calcium-dependent protein kinase 4 (Plasmodium falciparum (isolate 3D7)) (UniProt Q8IBS5). As to the kind of experiment: PfCDPK4 kinase inhibitors, biochemical, TCAMS library (AID 1159588; cut-off not given, nearly all actives have IC50 up to about 0.91 µM). The following applies: recombinant PfCDPK4, Kinase-Glo ATP depletion luminescence.

A number with no mark means an inactive call. For part of these data: Entries with a potency or affinity are not part of this list. Calls of active or inactive are those of the source. Unless noted, the rule behind the calls is not given here.

Sequence of Protein kinase 7 (PK7), Plasmodium falciparum 3D7 (PF3D7_0213400) (Q7YTF7 1-343): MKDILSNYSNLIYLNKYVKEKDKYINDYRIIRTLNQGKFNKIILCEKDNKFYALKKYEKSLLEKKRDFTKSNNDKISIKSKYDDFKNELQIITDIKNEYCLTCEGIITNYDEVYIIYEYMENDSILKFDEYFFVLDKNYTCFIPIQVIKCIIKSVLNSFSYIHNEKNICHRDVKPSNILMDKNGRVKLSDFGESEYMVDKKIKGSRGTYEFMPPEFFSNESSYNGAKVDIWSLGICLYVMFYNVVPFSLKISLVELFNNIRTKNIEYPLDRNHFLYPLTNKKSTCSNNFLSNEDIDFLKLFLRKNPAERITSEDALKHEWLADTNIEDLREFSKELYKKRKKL
Sequence of L-lactate dehydrogenase (Plasmodium falciparum (isolate CDC / Honduras)) (Q27743 whole entry, looked up): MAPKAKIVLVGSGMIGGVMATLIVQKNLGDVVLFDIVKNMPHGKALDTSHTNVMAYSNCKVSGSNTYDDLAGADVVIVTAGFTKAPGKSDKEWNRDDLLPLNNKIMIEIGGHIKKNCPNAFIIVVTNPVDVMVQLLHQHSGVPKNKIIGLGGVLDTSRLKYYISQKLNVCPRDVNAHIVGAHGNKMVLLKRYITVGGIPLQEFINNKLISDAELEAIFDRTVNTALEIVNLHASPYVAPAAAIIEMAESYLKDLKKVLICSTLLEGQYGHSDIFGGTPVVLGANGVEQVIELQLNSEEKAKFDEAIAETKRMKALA
Sequence of Plasmodium falciparum protein kinase 6 (PK6, PF3D7_1337100) (Q8IDW1 1-305): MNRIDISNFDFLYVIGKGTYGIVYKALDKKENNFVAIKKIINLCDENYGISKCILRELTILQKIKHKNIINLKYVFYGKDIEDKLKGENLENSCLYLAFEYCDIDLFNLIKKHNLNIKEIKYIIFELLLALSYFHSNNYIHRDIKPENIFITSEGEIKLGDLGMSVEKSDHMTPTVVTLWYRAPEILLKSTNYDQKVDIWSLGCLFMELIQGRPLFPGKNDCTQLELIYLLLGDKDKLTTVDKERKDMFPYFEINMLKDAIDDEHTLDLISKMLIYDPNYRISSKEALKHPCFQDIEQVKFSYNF
Sequence of Calcium-dependent protein kinase 4 (Plasmodium falciparum (isolate 3D7)) (Q8IBS5 whole entry, looked up): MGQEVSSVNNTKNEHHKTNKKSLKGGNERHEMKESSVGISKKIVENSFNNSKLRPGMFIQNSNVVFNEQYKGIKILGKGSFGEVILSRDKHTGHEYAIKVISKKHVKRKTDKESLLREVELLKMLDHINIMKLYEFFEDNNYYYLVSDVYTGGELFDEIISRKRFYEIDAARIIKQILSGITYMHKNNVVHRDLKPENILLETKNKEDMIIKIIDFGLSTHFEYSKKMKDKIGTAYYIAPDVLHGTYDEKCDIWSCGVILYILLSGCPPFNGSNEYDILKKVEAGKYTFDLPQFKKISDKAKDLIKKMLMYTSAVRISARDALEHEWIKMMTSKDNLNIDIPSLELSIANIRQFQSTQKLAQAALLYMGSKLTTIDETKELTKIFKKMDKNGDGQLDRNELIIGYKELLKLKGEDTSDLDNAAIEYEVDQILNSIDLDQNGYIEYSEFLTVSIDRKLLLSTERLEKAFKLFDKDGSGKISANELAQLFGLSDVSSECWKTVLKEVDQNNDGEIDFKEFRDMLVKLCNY
Sequence of Calcium-dependent protein kinase 1 (Plasmodium falciparum (isolate 3D7)) (P62344 whole entry, looked up): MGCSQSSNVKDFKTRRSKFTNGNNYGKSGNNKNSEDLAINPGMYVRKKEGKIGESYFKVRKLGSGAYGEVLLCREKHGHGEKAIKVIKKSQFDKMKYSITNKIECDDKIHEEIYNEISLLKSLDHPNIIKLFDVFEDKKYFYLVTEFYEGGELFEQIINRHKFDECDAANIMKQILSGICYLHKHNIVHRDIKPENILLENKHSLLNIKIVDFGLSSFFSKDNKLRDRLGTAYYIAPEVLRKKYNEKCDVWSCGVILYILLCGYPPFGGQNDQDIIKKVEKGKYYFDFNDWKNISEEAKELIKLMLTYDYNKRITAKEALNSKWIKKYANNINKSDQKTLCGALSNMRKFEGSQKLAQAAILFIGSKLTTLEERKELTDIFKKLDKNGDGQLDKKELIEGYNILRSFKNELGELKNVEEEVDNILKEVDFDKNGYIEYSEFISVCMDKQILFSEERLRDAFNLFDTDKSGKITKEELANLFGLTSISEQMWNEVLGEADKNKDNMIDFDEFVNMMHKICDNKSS

As for `C[C@@]12C[C@@H](Nc3nc(NCCc4ccc(O)cc4)nc(N4CCNCC4)n3)C[C@@H](C1)c1cccc(Cl)c1O2`, the growth inhibition in test [1] was 47%; in test [4], 101% (active). Further, the inhibition (usually the drop in the measured response relative to a control, in per cent) in test [2] is 92% (active); in test [3], 4%. In addition, the result in test [5], in test [6], in test [7] and in test [8] was inactive.
As to `OC1(c2ccccc2)c2cc(Cl)ccc2OC1c1nc2c(Cl)ccc(Cl)c2o1` (centres undefined), the growth inhibition is 89% (active) in test [1] and 98% (active) in test [4]. In addition, the inhibition in test [2] was 7%; in test [3], -6%. The outcome in test [5], in test [6], in test [7] and in test [8] was inactive.
As for `OCCN1CCN(C(=S)Nc2ccccc2)CC1`, the growth inhibition in test [1] is 7%; in test [4], 97% (active). The results for the inhibition in test [2] and in test [3] were 6% and 2%, respectively. Further, the result in test [5], in test [6], in test [7] and in test [8] was inactive.
For the compound `CN=C(N)c1ccc(NC(=O)Nc2ccc(C(N)=NC)cc2)cc1`, the growth inhibition in test [1] was 71% (active); in test [4], 84% (active). Moreover, the inhibition in test [2] is -5%; in test [3] it was -2%. The outcome in test [5], in test [6], in test [7] and in test [8] was inactive.
With `COc1cccc2c(NN=Cc3ccccc3[N+](=O)[O-])ccnc12`, the growth inhibition in test [1] is 43%; in test [4], 99% (active). The inhibition in test [2] was 8%; in test [3] it was -3%. The result in test [5], in test [6], in test [7] and in test [8] was inactive.
In the case of `Clc1ccc2c(NCc3ccc4c(c3)OCO4)ccnc2c1`, the values for the growth inhibition in test [1] and in test [4] were 97% (active) and 101% (active), respectively. The inhibition in test [2] is 6%; in test [3], 1%. Besides, the result in test [5], in test [6], in test [7] and in test [8] was inactive.
Regarding `O=C1CCCN1CCCNCc1ccc(-c2ccc(-c3nc4ccc(C(F)(F)F)cc4[nH]3)s2)cc1`, the growth inhibition in test [1] is 96% (active); in test [4], 100% (active). The inhibition in test [2] is 9%; in test [3], -4%. The result in test [5], in test [6], in test [7] and in test [8] was inactive.
With `Fc1ccc2nc(-c3ccc(-c4cccc(CN5CCCCC5)c4)cc3)[nH]c2c1`, the growth inhibition in test [1] is 101% (active); in test [4], 100% (active). Besides, the inhibition was 10% in test [2] and -6% in test [3]. For the same compound, the result in test [5], in test [6], in test [7] and in test [8] was inactive.
Take `Cc1ccc(O)cc1Nc1ccnc2ccc(-c3csc(CNCCN4CCOCC4)n3)cc12`: the growth inhibition in test [1] is 97% (active); in test [4], 101% (active). Also, the inhibition in test [2] was -24%; in test [3], -2%. The result in test [5], in test [6], in test [7] and in test [8] was inactive.
On to `CCOC(=O)c1cc(C(=O)NCCCCN2CCC(c3ccc4c(c3OC)CCCC4)CC2)ccc1-c1ccc(C(F)(F)F)cc1`, for which the growth inhibition in test [1] was 60% (active); in test [4], 101% (active). The inhibition in test [2] is 100% (active); in test [3], -3%. In addition, the outcome in test [5], in test [6], in test [7] and in test [8] was inactive.
As for `CCCNCc1ccc(-c2ccc(CN(CCOC)C(=O)c3cnc(C)cn3)cc2)nc1`, the figures for the growth inhibition in test [1] and in test [4] were 14% and 81% (active), respectively. Also, the inhibition is -3% in test [2] and -4% in test [3]. In addition, the result in test [5], in test [6], in test [7] and in test [8] was inactive.
Regarding `CC(=O)Nc1ccc([N+](=O)[O-])c2c(Br)cccc12`, the results for the growth inhibition in test [1] and in test [4] were -1% and 100% (active), respectively. For the same compound, the inhibition in test [2] was -3%; in test [3], -4%. The result in test [5], in test [6], in test [7] and in test [8] was inactive.
On to `C/C=C/COc1ccc(-c2c(C)[nH]c(C)c(Cl)c2=O)cc1`, for which the growth inhibition in test [1] and in test [4] was 97% (active) throughout. The inhibition in test [2] is 0%; in test [3], 2%. Moreover, the outcome in test [5], in test [6], in test [7] and in test [8] was inactive.
Regarding `COCCN1CCC(CN(C)CC(C)(C)c2nc(-c3ccc(Cl)c(O)c3)c(-c3ccncc3)[nH]2)CC1`, the growth inhibition in test [1] was 10%; in test [4], 94% (active). The inhibition was -8% in test [2] and -2% in test [3]. Further, the result in test [5], in test [6], in test [7] and in test [8] was inactive.
For the compound `COc1ccc(-c2cnc3ccc(NCc4ccc(F)cc4)nn23)cc1OC`, the growth inhibition in test [1] is 99% (active); in test [4] it was 97% (active). In addition, the inhibition in test [2] is 35%; in test [3], -2%. The result in test [5], in test [6], in test [7] and in test [8] was inactive.
For the compound `Cc1cccc2[nH]c(-c3ccc(-c4cccc(NC(=O)CCc5cnc[nH]5)c4)s3)nc12`, the growth inhibition was 70% (active) in test [1] and 94% (active) in test [4]. The inhibition is 2% in test [2] and -4% in test [3]. Further, the result in test [5], in test [6], in test [7] and in test [8] was inactive.
As to `CCCN(Cc1nnc(-c2ccco2)o1)C(=O)C1CCN(c2ncc(C(F)(F)F)cc2Cl)CC1`, the growth inhibition is 92% (active) in test [1] and 98% (active) in test [4]. Besides, the inhibition in test [2] is 19%; in test [3] it was -6%. Also, the result in test [5], in test [6], in test [7] and in test [8] was inactive.
For the compound `CC(C)n1c(C2CCN(CC3CCN(C(=O)/C=C/c4ccc(Cl)c(Cl)c4)CC3)CC2)nc2ccccc21`, the growth inhibition is 7% in test [1] and 94% (active) in test [4]. For the same compound, the values for the inhibition in test [2] and in test [3] were 36% and 2%, respectively. Also, the outcome in test [5], in test [6], in test [7] and in test [8] was inactive.
